Inconclusive results are not listed. The source made the active and inactive calls. Unless noted, calls come from the whole dose curve; as a rule, active = well fitted curve in the direction sought with a large enough effect in the repeat runs; inconclusive = weak or mixed curves; inactive = no such curve, though single readings can be large; an effect the other way counts as inactive or inconclusive.
Legend:
[1] = biological target: Aryl hydrocarbon receptor (Homo sapiens) (UniProt P35869); assay: qHTS assay to identify small molecule that activate the aryl hydrocarbon receptor (AhR) signaling pathway (AID 743085);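 note: HG2L7.5c1 human HepG2 liver cells with stably integrated DRE-driven firefly reporter; series mostly up to about 70 µM; nearly all actives have a fitted effect of over 15% in size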
Outline: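 Steps: seed HepG2-AhR-luc cells; allow 5 h at 37C; pin-transfer test compound or vehicle; incubate 24 h at 37C; add viability dye (30 min, 37C) and read fluorescence; add luciferase substrate (30 min, RT) and read luminescence.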

[2] = qHTS assay to identify small molecule that activate the aryl hydrocarbon receptor (AhR) signaling pathway - cell viability counter screen (AID 743086);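 note: HepG2 liver cells carrying the AhR DRE luciferase reporter; series mostly up to about 70 µM; nearly all actives have a fitted effect of over 45% in size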
Outline: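 HepG2-AhR-luc (HG2L7.5c1) cells, 4000/well, were preincubated 5 h at 37C, exposed to compound in qHTS format for 24 hr at 37C, then given CellTiter-Fluor for 30 min; viability was read as fluorescence in the reporter wells.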

[3] = biological target: Peroxisome proliferator-activated receptor gamma (Homo sapiens) (UniProt P37231); assay: qHTS assay to identify small molecule agonists of the peroxisome proliferator-activated receptor gamma (PPARg) signaling pathway (AID 743094; active = well fitted activation curve with a large enough effect in the signal ratio in the repeat runs, not every such curve was filed as active; the % refers to the signal ratio)
Outline: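 Agonist activity was taken from a beta-lactamase reporter (FRET substrate, 1 h at room temperature) in HEK293H cells carrying a PPARg UAS-bla construct. Compounds in DMSO were incubated 17 h at 37C after a 5 h cell pre-incubation.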

[4] = biological target: Peroxisome proliferator-activated receptor gamma (Homo sapiens) (UniProt P37231); assay: qHTS assay to identify small molecule antagonists of the peroxisome proliferator-activated receptor gamma (PPARg) signaling pathway (AID 743191; calls by dose curve; note: series mostly up to about 63 µM; nearly all actives have a fitted effect of over 30% in size)
Outline: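 GeneBLAzer PPARg UAS-bla HEK293H cells carrying a UAS-driven beta-lactamase reporter were plated at 3000 cells/well, preincubated 5 h at 37C, then given compound for 17 h at 37C; LiveBLAzer B/G FRET substrate was read after 1 h at room temperature.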

[5] = qHTS assay to identify small molecule antagonists of the peroxisome proliferator-activated receptor gamma (PPARg) signaling pathway - cell viability counter screen (AID 743194); settings: Potency: co-treated with 50 nM rosiglitazone; note: nearly all actives have a fitted effect of over 55% in size
Outline: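 PPARg-UAS-bla HEK293H cells were plated, rested 5 h at 37 C, then treated with compounds plus rosiglitazone (50 nM final) for 17 h at 37 C; viability was then read by CellTiter-Glo luminescence after 30 min at room temperature.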

[6] = qHTS assay for small molecule agonists of the antioxidant response element (ARE) signaling pathway (AID 743202; active = well fitted activation curve with a large enough effect in the signal ratio in the repeat runs, not every such curve was filed as active; the % refers to the signal ratio)
Outline: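 Steps: seed ARE-bla HepG2 cells (2,000/well); incubate 5 h at 37 C; add compounds by pin tool; incubate 16 h at 37 C; add FRET substrate; read fluorescence after 2 h at RT.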

[7] = qHTS assay for small molecule agonists of the antioxidant response element (ARE) signaling pathway - cell viability counter screen (AID 743203; calls by dose curve; note: nearly all actives have a fitted effect of over 55% in size)
Outline: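 Viability counter screen: CellTiter-Glo luminescence, read after 30 min at room temperature, in ARE-bla HepG2 wells. Compound exposure lasted 16 h at 37C/5% CO2, following a 5 h pre-incubation of the cells after plating.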

[8] = qHTS assay for small molecule activators of the heat shock response signaling pathway (AID 743210; active = well fitted activation curve with a large enough effect in the signal ratio in the repeat runs, with a control signal flat, not every such curve was filed as active; the % refers to the signal ratio;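 note: HeLa cells with beta-lactamase reporter driven by heat shock elements; series mostly up to about 63 µM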)
Outline: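 Activation of heat shock element-controlled beta-lactamase expression is measured in HeLa cells by LiveBLAzer FRET fluorescence, with compound exposure lasting 5 h at 37 C and substrate loading 2.5 h at room temperature.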

[9] = qHTS assay to identify small molecule agonists of the peroxisome proliferator-activated receptor delta (PPARd) signaling pathway - cell viability counter screen (AID 743211); note: nearly all actives have a fitted effect of over 55% in size
Outline: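 Viability of GeneBLAzer PPARd UAS-bla HEK293H cells was assessed after 17 h compound incubation at 37C, using CellTiter-Glo reagent added after the reporter read and luminescence recorded 30 min later.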

[10] = biological target: Peroxisome proliferator-activated receptor delta (Homo sapiens) (UniProt Q03181); assay: qHTS assay to identify small molecule agonists of the peroxisome proliferator-activated receptor delta (PPARd) signaling pathway (AID 743212; calls by dose curve)
Outline: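 Cells expressing a UAS-driven beta-lactamase reporter (PPARd-bla HEK293H) were given test compounds after a 5 h settle and kept at 37 C. Reporter activity was then measured as FRET fluorescence using LiveBLAzer B/G substrate.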

[11] = biological target: Peroxisome proliferator-activated receptor delta (Homo sapiens) (UniProt Q03181); assay: qHTS assay to identify small molecule antagonists of the peroxisome proliferator-activated receptor delta (PPARd) signaling pathway (AID 743215; active = well fitted inhibition curve with a large enough effect in the signal ratio in the repeat runs, not every such curve was filed as active; the % refers to the signal ratio;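 note: cells stimulated with agonist L165041 at 300 nM final during compound exposure; series mostly up to about 62 µM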)
Outline: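 Agonist L165041 (300 nM final) added with compound to PPARd-bla HEK293H UAS-bla reporter cells; 17 h incubation at 37 C. Read-out: LiveBLAzer FRET substrate, 2 h at room temperature, fluorescence intensity.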

[12] = biological target: Bile acid receptor (Homo sapiens) (UniProt Q96RI1); assay: qHTS assay to identify small molecule antagonists of the farnesoid-X-receptor (FXR) signaling pathway (AID 743217; active = well fitted inhibition curve with a large enough effect in the signal ratio in the repeat runs, not every such curve was filed as active; the % refers to the signal ratio)
Outline: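 Antagonist mode: chenodeoxycholic acid at 50 uM final stimulates a UAS-driven beta-lactamase reporter in HEK 293T FXR-bla cells during 16 h, 37C compound exposure. Read-out is FRET substrate fluorescence after 2 h at room temperature.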

[13] = qHTS assay to identify small molecule agonists of the farnesoid-X-receptor (FXR) signaling pathway - cell viability counter screen (AID 743218); note: nearly all actives have a fitted effect of over 45% in size
Outline: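 Viability counter screen in the same wells: CellTiter-Glo luminescence, 30 min room-temperature incubation, measured after the beta-lactamase read. Cells were GeneBLAzer FXR-UAS-bla HEK 293T, compound-treated 16 h at 37C.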

[14] = biological target: Bile acid receptor (Homo sapiens) (UniProt Q96RI1); assay: qHTS assay to identify small molecule agonists of the farnesoid-X-receptor (FXR) signaling pathway (AID 743220; active = well fitted activation curve with a large enough effect in the signal ratio in the repeat runs, not every such curve was filed as active; the % refers to the signal ratio)
Outline: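 FXR-UAS-bla HEK 293T cells carrying a UAS-driven beta-lactamase reporter were plated for 5 h at 37C/5% CO2, then exposed to DMSO-dissolved Tox21 10K compounds for 16 h at 37C. A LiveBLAzer B/G FRET substrate was loaded for 2 h at room temperature before fluorescence reading.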

[15] = biological target: Vitamin D3 receptor (Homo sapiens) (UniProt P11473); assay: qHTS assay to identify small molecule agonists of the vitamin D receptor (VDR) signaling pathway (AID 743222; calls by dose curve)
Outline: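 Agonist mode, beta-lactamase reporter: fluorescence from LiveBLAzer B/G FRET substrate (2 h, room temperature) read after 16 h compound treatment at 37 C of VDR-bla cells, which were pre-incubated 4 h after seeding.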

[16] = biological target: Vitamin D3 receptor (Homo sapiens) (UniProt P11473); assay: qHTS assay to identify small molecule antagonists of the vitamin D receptor (VDR) signaling pathway (AID 743223; active = well fitted inhibition curve with a large enough effect in the signal ratio in the repeat runs, not every such curve was filed as active; the % refers to the signal ratio)
Outline: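 Fluorescence from LiveBLAzer B/G FRET substrate, read after 2 h at room temperature, reflects beta-lactamase reporter activity in VDR-bla cells treated 16 h at 37C with compounds and agonist 1alpha,25-dihydroxyvitamin D3 (3 nM final).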

[17] = qHTS assay to identify small molecule agonists of the vitamin D receptor (VDR) signaling pathway - cell viability counter screen (AID 743224); note: series mostly up to about 63 µM; nearly all actives have a fitted effect of over 50% in size
Outline: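 Counter screen run in the same wells as the VDR-bla reporter assay: CellTiter-Glo luminescence, 30 min at room temperature, after 16 h compound treatment at 37C of cells pre-plated for 4 h.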

[18] = qHTS assay for small molecule activators of the heat shock response signaling pathway - cell viability counter screen (AID 743209); note: nearly all actives have a fitted effect of over 50% in size
Outline: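 Cytotoxicity counter screen run in the same wells as the heat-shock bla reporter assay: HeLa HSE-bla cells, 5 h compound exposure at 37 C, viability read by CellTiter-Glo luminescence.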

[19] = qHTS assay to identify small molecule antagonists of the peroxisome proliferator-activated receptor delta (PPARd) signaling pathway - cell viability counter screen (AID 743213); note: nearly all actives have a fitted effect of over 50% in size
Outline: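 HEK293H PPARd UAS-bla cells, 5 h pre-incubation, compound + L165041 300 nM final, 17 h 37 C; B/G FRET substrate 2 h RT; then CellTiter-Glo 30 min RT, luminescence.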

[20] = qHTS assay to identify small molecule antagonists of the farnesoid-X-receptor (FXR) signaling pathway - cell viability counter screen (AID 743221; active = well fitted cell-killing curve with a large enough effect in the repeat runs, not every such curve was filed as active; note: nearly all actives have a fitted effect of over 50% in size)
Outline: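 Quantitative HTS of the Tox21 10K library run in parallel with the beta-lactamase reporter read. HEK 293T cells carrying a UAS-driven bla reporter got compound and 50 uM CDCA (final) for 16 h; ATP-based luminescence followed.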

Measured: Potency

Chain of Bile acid receptor (Homo sapiens) (Q96RI1 whole entry, looked up): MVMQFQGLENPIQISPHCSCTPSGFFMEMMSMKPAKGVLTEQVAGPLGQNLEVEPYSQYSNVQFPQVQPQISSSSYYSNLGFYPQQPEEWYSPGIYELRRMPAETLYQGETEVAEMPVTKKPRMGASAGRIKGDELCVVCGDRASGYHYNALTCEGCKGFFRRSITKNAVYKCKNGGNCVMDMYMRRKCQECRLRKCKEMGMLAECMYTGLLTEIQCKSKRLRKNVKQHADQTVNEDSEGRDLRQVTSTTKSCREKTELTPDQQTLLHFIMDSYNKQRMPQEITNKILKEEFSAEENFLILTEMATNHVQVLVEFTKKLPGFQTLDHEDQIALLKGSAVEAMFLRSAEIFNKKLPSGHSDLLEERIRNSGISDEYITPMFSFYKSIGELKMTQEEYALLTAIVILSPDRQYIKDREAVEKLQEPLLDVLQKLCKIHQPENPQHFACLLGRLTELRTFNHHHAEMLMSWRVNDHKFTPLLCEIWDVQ
Chain of Vitamin D3 receptor (Homo sapiens) (P11473 whole entry, looked up): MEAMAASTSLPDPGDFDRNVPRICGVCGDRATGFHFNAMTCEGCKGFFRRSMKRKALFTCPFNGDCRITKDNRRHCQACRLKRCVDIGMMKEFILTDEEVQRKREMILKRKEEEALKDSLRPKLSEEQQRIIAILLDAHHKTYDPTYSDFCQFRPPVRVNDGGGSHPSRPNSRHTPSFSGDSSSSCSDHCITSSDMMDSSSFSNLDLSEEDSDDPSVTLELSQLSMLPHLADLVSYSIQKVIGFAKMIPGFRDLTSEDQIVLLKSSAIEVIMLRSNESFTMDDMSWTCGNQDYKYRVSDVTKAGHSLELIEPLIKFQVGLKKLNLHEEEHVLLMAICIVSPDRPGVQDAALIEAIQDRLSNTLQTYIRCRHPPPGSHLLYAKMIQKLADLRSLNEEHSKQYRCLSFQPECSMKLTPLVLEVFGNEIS
Chain of Aryl hydrocarbon receptor (Homo sapiens) (P35869 whole entry, looked up): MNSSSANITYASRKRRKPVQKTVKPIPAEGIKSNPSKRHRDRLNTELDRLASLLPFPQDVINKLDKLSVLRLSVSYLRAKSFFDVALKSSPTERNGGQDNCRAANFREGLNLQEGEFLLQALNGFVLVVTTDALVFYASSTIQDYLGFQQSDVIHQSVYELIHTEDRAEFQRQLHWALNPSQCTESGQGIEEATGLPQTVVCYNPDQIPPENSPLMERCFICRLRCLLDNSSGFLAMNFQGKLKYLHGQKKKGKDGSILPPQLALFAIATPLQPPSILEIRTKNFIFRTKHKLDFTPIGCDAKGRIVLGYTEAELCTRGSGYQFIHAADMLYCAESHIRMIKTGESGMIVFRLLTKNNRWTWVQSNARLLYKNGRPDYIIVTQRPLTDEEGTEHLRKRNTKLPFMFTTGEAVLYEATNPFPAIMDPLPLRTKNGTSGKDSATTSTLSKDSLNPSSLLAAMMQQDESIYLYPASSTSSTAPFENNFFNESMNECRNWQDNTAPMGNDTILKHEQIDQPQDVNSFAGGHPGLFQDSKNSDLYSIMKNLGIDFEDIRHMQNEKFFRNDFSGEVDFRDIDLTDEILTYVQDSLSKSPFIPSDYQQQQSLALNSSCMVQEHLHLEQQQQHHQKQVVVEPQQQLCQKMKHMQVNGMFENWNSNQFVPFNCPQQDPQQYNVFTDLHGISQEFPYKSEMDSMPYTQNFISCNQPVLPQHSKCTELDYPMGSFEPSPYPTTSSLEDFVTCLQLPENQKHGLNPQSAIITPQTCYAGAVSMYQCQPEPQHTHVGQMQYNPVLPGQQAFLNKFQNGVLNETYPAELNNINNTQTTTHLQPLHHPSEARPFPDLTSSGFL
Chain of Peroxisome proliferator-activated receptor delta (Homo sapiens) (Q03181 whole entry, looked up): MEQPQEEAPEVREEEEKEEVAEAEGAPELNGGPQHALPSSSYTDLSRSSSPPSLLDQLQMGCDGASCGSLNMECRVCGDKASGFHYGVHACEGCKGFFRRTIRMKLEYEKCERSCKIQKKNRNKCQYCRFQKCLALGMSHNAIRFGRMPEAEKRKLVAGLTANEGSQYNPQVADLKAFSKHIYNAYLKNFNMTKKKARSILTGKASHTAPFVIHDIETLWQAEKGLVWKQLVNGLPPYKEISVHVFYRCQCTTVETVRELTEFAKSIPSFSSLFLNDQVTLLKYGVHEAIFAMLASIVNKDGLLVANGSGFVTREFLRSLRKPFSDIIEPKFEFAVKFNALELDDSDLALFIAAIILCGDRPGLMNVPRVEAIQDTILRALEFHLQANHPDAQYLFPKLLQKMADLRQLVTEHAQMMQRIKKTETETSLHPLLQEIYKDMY
Chain of Peroxisome proliferator-activated receptor gamma (Homo sapiens) (P37231 whole entry, looked up): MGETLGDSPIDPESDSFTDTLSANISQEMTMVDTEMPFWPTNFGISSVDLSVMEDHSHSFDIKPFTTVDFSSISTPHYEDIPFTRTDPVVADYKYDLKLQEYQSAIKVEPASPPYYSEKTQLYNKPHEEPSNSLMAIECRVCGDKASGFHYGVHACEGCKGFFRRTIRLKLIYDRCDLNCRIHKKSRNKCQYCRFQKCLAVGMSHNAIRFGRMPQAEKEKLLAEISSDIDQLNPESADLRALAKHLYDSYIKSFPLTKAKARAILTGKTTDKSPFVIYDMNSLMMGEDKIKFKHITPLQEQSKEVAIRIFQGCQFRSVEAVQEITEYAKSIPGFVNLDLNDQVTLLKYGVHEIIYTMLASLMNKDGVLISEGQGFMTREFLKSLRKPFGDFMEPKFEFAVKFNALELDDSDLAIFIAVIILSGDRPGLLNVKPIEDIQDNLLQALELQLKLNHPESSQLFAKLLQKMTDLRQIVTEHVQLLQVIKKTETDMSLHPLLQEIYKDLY

O=C(O)C(Cl)(Cl)Br
inactive: [1] | [2] | [3] | [4] | [5] | [6] | [7] | [8] | [9] | [10] | [11] | [12] | [13] | [14] | [15] | [16] | [17]

Nc1cc(Cl)cc(C(=O)O)c1Cl
inactive: [1] | [2] | [3] | [4] | [5] | [6] | [7] | [18] | [8] | [9] | [10] | [19] | [11] | [13] | [20] | [15] | [16]

CC(Cl)C(=O)O (stereo not drawn)
inactive: [1] | [2] | [3] | [4] | [5] | [6] | [18] | [8] | [9] | [15] | [17]

C=CCOCC1CO1 (stereo not drawn)
inactive: [1] | [2] | [3] | [4] | [5] | [6] | [7] | [8] | [19] | [13] | [14] | [20] | [15] | [16] | [17]

C1CCNCC1
inactive: [1] | [2] | [3] | [4] | [5] | [6] | [7] | [8] | [10] | [19] | [11] | [13] | [20] | [15] | [16] | [17]

CCCN(CCC)c1c([N+](=O)[O-])cc(C(C)C)cc1[N+](=O)[O-]
inactive: [1] | [2] | [3] | [4] | [5] | [6] | [7] | [18] | [8] | [9] | [10] | [19] | [11] | [13] | [20] | [15] | [16] | [17]

O=C(O)c1cc(Cl)ccc1Cl
inactive: [1] | [2] | [3] | [4] | [5] | [7] | [18] | [8] | [9] | [10] | [19] | [11] | [12] | [13] | [14] | [20] | [15] | [16] | [17]

CCCC[N+](CCCC)(CCCC)CCCC
inactive: [1] | [2] | [3] | [4] | [5] | [6] | [8] | [9] | [10] | [19] | [20] | [15] | [17]

CCCCCl
inactive: [1] | [2] | [3] | [4] | [5] | [7] | [18] | [8] | [9] | [10] | [19] | [11] | [12] | [13] | [14] | [15] | [17]
